A selection follows.
aSyn UTR act: Activators via SNCA 5'UTR binding, MLPCN | alpha-synuclein 5'UTR reporter, activators screen | activity score, % (tested at 7.5 µM), hits read low | 300,000 tested, 7.1% active | AID 1814, 2009; in the data active = activity score below about -60%
Of the large screens only hits and unclear results are named; the others gave an inactive call.

COc1ccccc1C(=O)Nc1ccc(-c2nnn(CC(=O)N3CCN(C(=O)c4ccco4)CC3)n2)cc1	aSyn UTR act -79
Nc1nc(Nc2ccc(Cl)cc2)nc(NCc2ccco2)c1[N+](=O)[O-]	aSyn UTR act -75
CCN1CCN(C(=O)c2cc3c(-c4ccc(Cl)cc4)nn(C)c3s2)CC1	aSyn UTR act -68
COc1ccc2[nH]c3c(NCCC4=CCCCC4)ncnc3c2c1	aSyn UTR act -195
O=C(Nc1ccc(CSc2ccccc2)cc1)c1ccco1	aSyn UTR act -125
COc1ccc2c(c1)CCc1c(C(=O)N3CCOCC3)noc1-2	aSyn UTR act -162
O=C1N=C(N2CCOCC2)S/C1=C/c1cc2c(cc1[N+](=O)[O-])OCO2	aSyn UTR act -67.3
Cc1nnc(NCCc2ccccc2)c2ccccc12	aSyn UTR act -86
COc1cccc(CNC(=O)c2nnn(CC(=O)Nc3ccc(Br)cc3)c2N)c1	none
Cn1nc(-c2ccc(Cl)cc2)c2cc(C(=O)NCCN3CCOCC3)sc21	aSyn UTR act -107
CCOC(=O)c1c(NC(=O)CSc2cccc[n+]2[O-])sc(C(=O)Nc2ccccc2)c1C	aSyn UTR act -104.7
CCC1(C)Cc2c(sc(NC(=S)NC(=O)c3ccccc3)c2C#N)CO1 (configuration not stated)	aSyn UTR act -146
O=C(CSc1ccccn1)c1ccc2c(c1)OCO2	aSyn UTR act -149.1
COc1ccc(NS(=O)(=O)c2cc(NC(=O)c3ccc(C)o3)ccc2N2CCCCC2)cc1	aSyn UTR act -62
c1ccc(CCNc2ncnc3c2cnn3-c2ccccc2)cc1	aSyn UTR act -149
O=C(c1cc2ccccc2oc1=O)N(Cc1ccc(F)cc1)C1CCS(=O)(=O)C1 (configuration not stated)	aSyn UTR act -120.6
COc1cccc(NC(=O)N2CCc3ccccc3C2)c1	aSyn UTR act -104
CCOC(=O)c1sc2ccccc2c1NC(=O)c1coc2ccccc2c1=O	aSyn UTR act -74
CN(C)c1ccc(/C=N/Nc2nc3ccccc3o2)cc1	none
Cc1cc(=O)oc2cc(NC(=O)c3ccc(OC(F)F)cc3)ccc12	aSyn UTR act -124
CC1(CC(=O)N/N=C/c2ccc(OCc3ccc(Cl)cc3Cl)cc2)OCCCO1	aSyn UTR act -106.1
COc1cc(C(=O)Nc2ccc(N(C)C)cc2)cc(OC)c1OC	aSyn UTR act -99
O=C(N/N=C/c1ccc(OC(=O)c2ccccc2Br)cc1)c1ccccn1	aSyn UTR act -90
COc1ccc(C)cc1NC(=O)c1nnn(Cc2cccc(C(F)(F)F)c2)c1N	none
O=C(CCCc1ccccc1)Nc1ccccn1	aSyn UTR act -111
COc1ccc(CCNC(=O)c2cc(-c3ccco3)on2)cc1OC	aSyn UTR act -77
CCOc1ccc(OCc2ccc(C(=O)N3CCOCC3)cc2)cc1	aSyn UTR act -91
COc1ccc(-c2noc(CSc3ccccc3)n2)cc1OC	aSyn UTR act -114
Cc1cnc(NC(=O)c2ccc(-c3nc4ccccc4s3)o2)s1	aSyn UTR act -84
COc1cccc(-c2cc(C(=O)NC3CCCC3)no2)c1	aSyn UTR act -115
Cc1ccc(OCCn2cnc3ccccc3c2=O)c([N+](=O)[O-])c1	aSyn UTR act -157
Cc1ccc(NC(=O)n2ncc3c(C)cccc32)cc1F	aSyn UTR act -71
COc1ccc(-c2cn3cc(C(F)(F)F)cc(Cl)c3n2)cc1	aSyn UTR act -197
CCNC(=O)COC(=O)c1ccc(-c2nc3ccccc3s2)s1	aSyn UTR act -67
CCc1nnc(NC(=O)CSc2nc(-c3ccc(OC)cc3)ns2)s1	aSyn UTR act -84.1
O=C(Nc1ccc(N2CCCC2)cc1)c1ccccc1F	aSyn UTR act -80
CN(C)CCCN(C(=O)CCc1ccccc1)c1nc2ccc(F)cc2s1	aSyn UTR act -70.3
CC(C)C(=O)NC(c1cccc([N+](=O)[O-])c1)c1ccc2cccnc2c1O (configuration not stated)	none
O=C(N/N=C/c1ccc(OC(=O)c2cccs2)cc1)c1cccc(F)c1	aSyn UTR act -97
Cc1cc(N/N=C\c2ccccc2)nc(-c2ccccc2O)n1	aSyn UTR act -138
O=C(Cc1ccc(N2CCNC2=O)cc1)N1CCCC(Nc2cccc(F)c2)C1 (configuration not stated)	none
CCOC(=O)N1CCN(C(=O)CSCc2ccccc2)CC1	aSyn UTR act -83
CC1CCc2cccc3c2N1c1cc(C#N)c(C#N)cc1O3 (configuration not stated)	none
CC(C)(C)c1ccc(C(=O)NCCC(=O)N2CCCC2)cc1	aSyn UTR act -105
Cc1ccc(NC(=O)Nc2ccc3c(c2)OCO3)c(Br)c1	aSyn UTR act -117
O=C(Nc1ccccc1)c1cnc[nH]1	aSyn UTR act -67.6
O=C(/C=C/Nc1ccc(Oc2ccccc2Cl)cc1)c1ccco1	aSyn UTR act -183.8
CN(C)CCn1c(NC(=O)c2ccc(Cl)cc2)nc2ccccc21	aSyn UTR act -239
COc1ccccc1Oc1ccc(N/C=C/C(=O)c2ccco2)cc1	aSyn UTR act -199.1

Screening data: PubChem, Broad Institute
